Results reported in the supplement of paper PMC10849652.
The full data set covers some 8,800 targets. This sample favours those with a hit. About 0.5% of all pairs of compound and target were hits.

What was measured:
Assay in all cases: log2 fold change, soluble protein after heating vs DMSO (PISA); higher = thermal stabilisation; K562 lysate, 10 uM; active = over 0.2 and 3.5 SD of the protein, either way, in both replicates (recomputed)
nilotinib = compound: Cc1cn(-c2cc(NC(=O)c3ccc(C)c(Nc4nccc(-c5cccnc5)n4)c3)cc(C(F)(F)F)c2)cn1 [nilotinib]
Summary of the method: (§1)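 Soluble protein was defined as the supernatant remaining after 21,000xg for 90 min, following pooling of heated aliquots and adjustment to 0.5% NP-40 at 4°C. Before that, crude K562 extract at 1 mg/mL protein in PBS pH 7.4 with 1 mM MgCl2 was treated with 10 μM compound for 30 min and heated for 3 min across 48°C-58°C. Quantification used TMTpro 16plex LC-MS/MS with channel sums equalised, and values are log-two fold changes in thermal stability relative to solvent controls from duplicates.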

[1] = compound: Cc1nc(Nc2n[nH]c3c2CN(C(=O)N[C@H](CN(C)C)c2ccccc2)C3(C)C)c2sccc2n1
Summary of the method: as §1

dasatinib = compound: Cc1nc(Nc2ncc(C(=O)Nc3c(C)cccc3Cl)s2)cc(N2CCN(CCO)CC2)n1 [dasatinib]
Summary of the method: as §1

[2] = compound: Cc1ncc(-c2ccnc(Nc3ccc(S(C)(=O)=O)cc3)n2)n1C(C)C
Summary of the method: as §1

[3] = compound: Cn1cc(-c2ccc3c(c2)CCN3C(=O)Cc2cccc(C(F)(F)F)c2)c2c(N)ncnc21
Summary of the method: as §1

quisinostat = compound: Cn1cc(CNCC2CCN(c3ncc(C(=O)NO)cn3)CC2)c2ccccc21 [quisinostat]
Summary of the method: as §1

tipifarnib = compound: Cn1cncc1[C@@](N)(c1ccc(Cl)cc1)c1ccc2c(c1)c(-c1cccc(Cl)c1)cc(=O)n2C [tipifarnib]
Summary of the method: as §1

[4] = compound: NC(=O)Nc1cc(-c2cccc(F)c2)sc1C(=O)N[C@H]1CCCNC1
Summary of the method: as §1

[5] = compound: NC(=O)c1cnc(N[C@@H]2CCCC[C@@H]2N)nc1Nc1cccc(-n2nccn2)c1
Summary of the method: as §1

[6] = compound: NC1(c2ccc(-c3nc4ccn5c(=O)[nH]nc5c4cc3-c3ccccc3)cc2)CCC1
Summary of the method: as §1

[7] = compound: NCC(=O)Nc1ccc(-n2nc(C(F)(F)F)cc2-c2ccc3c(ccc4ccccc43)c2)cc1
Summary of the method: as §1

vorinostat = compound: O=C(CCCCCCC(=O)Nc1ccccc1)NO [vorinostat]
Summary of the method: as §1

silmitasertib = compound: O=C(O)c1ccc2c(c1)nc(Nc1cccc(Cl)c1)c1ccncc12 [silmitasertib]
Summary of the method: as §1

[8] = compound: O=C1NC(=O)C(c2cnc3ccccn23)=C1c1cn2c3c(cc(F)cc13)CN(C(=O)N1CCCCC1)CC2
Summary of the method: as §1

entospletinib = compound: c1cn2cc(-c3ccc4cn[nH]c4c3)nc(Nc3ccc(N4CCOCC4)cc3)c2n1 [entospletinib]
Summary of the method: as §1

Measured: log2 fold change

TUBB (UniProt P07437)
Sequence of UniProt P07437 (P07437 whole entry, looked up): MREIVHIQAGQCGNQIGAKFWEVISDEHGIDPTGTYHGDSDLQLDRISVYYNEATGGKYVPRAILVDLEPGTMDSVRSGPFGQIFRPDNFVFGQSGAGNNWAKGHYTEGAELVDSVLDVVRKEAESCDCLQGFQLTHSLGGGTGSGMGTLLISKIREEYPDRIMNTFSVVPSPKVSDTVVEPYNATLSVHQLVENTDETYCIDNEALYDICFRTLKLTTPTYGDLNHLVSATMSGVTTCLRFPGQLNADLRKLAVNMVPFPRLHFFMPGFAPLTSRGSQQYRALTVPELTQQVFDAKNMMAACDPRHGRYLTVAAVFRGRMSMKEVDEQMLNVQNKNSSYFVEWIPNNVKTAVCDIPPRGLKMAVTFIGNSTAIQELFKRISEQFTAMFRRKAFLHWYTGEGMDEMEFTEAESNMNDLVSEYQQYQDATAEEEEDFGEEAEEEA
active: vorinostat -0.529
inactive: nilotinib 0.067 | [1] 0.016 | dasatinib -0.043 | [2] -0.001 | [3] -0.011 | quisinostat 0.004 | tipifarnib 0.022 | [4] 0.048 | [5] -0.022 | [6] -0.003 | [7] 0.025 | silmitasertib 0.009 | [8] 0.032 | entospletinib -0.018

TRMT2A (UniProt Q8IZ69)
Sequence of UniProt Q8IZ69 (Q8IZ69 whole entry, looked up): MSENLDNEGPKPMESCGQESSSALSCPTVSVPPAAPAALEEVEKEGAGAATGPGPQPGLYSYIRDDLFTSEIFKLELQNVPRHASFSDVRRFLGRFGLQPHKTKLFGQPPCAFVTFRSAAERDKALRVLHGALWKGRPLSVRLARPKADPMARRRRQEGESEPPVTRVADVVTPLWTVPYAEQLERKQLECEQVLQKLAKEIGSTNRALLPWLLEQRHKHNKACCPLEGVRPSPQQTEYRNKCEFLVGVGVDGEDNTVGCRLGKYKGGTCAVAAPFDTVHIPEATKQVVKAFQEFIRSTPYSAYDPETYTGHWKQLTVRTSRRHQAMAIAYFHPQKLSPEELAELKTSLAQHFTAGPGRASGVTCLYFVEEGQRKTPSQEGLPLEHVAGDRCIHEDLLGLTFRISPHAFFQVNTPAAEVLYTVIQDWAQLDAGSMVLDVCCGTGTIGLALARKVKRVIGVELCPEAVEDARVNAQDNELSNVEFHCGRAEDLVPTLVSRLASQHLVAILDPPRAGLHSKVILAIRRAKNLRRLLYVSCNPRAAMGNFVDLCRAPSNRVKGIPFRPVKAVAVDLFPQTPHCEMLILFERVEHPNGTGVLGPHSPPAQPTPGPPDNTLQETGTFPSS
active: vorinostat -0.366
inactive: nilotinib -0.034 | [1] -0.011 | dasatinib -0.018 | [2] -0.011 | [3] 0.013 | quisinostat -0.023 | tipifarnib -0.007 | [4] 0.016 | [5] -0.002 | [6] -0.012 | [7] -0.012 | silmitasertib 0.034 | [8] -0.007 | entospletinib 0.002

UBIAD1 (UniProt Q9Y5Z9)
inactive: nilotinib 0.14 | [1] -0.014 | dasatinib 0.117 | [2] 0.125 | [3] -0.014 | quisinostat 0.096 | tipifarnib 0.04 | [4] -0.019 | [5] -0.034 | [6] -0.027 | [7] -0.061 | vorinostat 0.042 | silmitasertib 0.04 | [8] 0.032 | entospletinib 0.058

TRIM56 (UniProt Q9BRZ2)
Sequence of UniProt Q9BRZ2 (Q9BRZ2 whole entry, looked up): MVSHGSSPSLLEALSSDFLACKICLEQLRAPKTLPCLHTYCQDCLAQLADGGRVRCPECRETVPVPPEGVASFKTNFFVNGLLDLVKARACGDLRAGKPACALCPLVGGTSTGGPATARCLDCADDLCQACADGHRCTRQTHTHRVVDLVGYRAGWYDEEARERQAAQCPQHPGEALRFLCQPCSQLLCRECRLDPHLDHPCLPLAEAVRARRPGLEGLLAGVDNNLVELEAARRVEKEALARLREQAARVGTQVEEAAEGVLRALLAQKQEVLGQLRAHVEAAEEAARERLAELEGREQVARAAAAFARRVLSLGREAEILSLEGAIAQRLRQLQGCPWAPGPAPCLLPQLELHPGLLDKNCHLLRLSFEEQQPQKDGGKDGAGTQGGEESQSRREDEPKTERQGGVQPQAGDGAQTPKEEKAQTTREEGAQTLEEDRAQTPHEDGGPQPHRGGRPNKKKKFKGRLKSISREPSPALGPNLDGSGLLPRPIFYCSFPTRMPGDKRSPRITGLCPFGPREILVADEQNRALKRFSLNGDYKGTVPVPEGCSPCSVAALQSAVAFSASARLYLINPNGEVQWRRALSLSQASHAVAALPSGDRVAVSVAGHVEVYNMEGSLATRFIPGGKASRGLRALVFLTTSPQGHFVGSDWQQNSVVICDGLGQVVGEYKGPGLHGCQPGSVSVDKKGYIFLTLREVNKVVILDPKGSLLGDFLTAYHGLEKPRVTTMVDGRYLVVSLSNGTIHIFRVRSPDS
inactive: nilotinib 0.033 | [1] 0.031 | dasatinib -0.073 | [2] -0.006 | [3] 0.017 | quisinostat -0.043 | tipifarnib -0.048 | [4] 0.005 | [5] -0.01 | [6] 0.007 | [7] -0.022 | silmitasertib -0.043 | [8] -0.016 | entospletinib -0.004
active: vorinostat -0.428

TP53RK (UniProt Q96S44)
inactive: nilotinib 0.011 | [1] 0 | dasatinib 0.052 | [2] 0.047 | [3] 0.057 | quisinostat 0.002 | tipifarnib 0.048 | [4] 0.021 | [5] 0.041 | [6] -0.013 | [7] -0.017 | vorinostat 0.049 | silmitasertib -0.19 | [8] -0.014 | entospletinib 0.031

TIAL1 isoform 2 (UniProt Q01085)
active: nilotinib -0.603
inactive: [1] -0.013 | dasatinib 0.025 | [2] -0.015 | [3] 0.028 | quisinostat 0.039 | tipifarnib -0.037 | [4] -0.016 | [5] 0.004 | [6] 0.033 | [7] -0.001 | vorinostat 0.041 | silmitasertib 0.023 | [8] -0.049 | entospletinib 0.028

UBR5 (UniProt O95071)
Sequence of UniProt O95071 (O95071 whole entry, looked up): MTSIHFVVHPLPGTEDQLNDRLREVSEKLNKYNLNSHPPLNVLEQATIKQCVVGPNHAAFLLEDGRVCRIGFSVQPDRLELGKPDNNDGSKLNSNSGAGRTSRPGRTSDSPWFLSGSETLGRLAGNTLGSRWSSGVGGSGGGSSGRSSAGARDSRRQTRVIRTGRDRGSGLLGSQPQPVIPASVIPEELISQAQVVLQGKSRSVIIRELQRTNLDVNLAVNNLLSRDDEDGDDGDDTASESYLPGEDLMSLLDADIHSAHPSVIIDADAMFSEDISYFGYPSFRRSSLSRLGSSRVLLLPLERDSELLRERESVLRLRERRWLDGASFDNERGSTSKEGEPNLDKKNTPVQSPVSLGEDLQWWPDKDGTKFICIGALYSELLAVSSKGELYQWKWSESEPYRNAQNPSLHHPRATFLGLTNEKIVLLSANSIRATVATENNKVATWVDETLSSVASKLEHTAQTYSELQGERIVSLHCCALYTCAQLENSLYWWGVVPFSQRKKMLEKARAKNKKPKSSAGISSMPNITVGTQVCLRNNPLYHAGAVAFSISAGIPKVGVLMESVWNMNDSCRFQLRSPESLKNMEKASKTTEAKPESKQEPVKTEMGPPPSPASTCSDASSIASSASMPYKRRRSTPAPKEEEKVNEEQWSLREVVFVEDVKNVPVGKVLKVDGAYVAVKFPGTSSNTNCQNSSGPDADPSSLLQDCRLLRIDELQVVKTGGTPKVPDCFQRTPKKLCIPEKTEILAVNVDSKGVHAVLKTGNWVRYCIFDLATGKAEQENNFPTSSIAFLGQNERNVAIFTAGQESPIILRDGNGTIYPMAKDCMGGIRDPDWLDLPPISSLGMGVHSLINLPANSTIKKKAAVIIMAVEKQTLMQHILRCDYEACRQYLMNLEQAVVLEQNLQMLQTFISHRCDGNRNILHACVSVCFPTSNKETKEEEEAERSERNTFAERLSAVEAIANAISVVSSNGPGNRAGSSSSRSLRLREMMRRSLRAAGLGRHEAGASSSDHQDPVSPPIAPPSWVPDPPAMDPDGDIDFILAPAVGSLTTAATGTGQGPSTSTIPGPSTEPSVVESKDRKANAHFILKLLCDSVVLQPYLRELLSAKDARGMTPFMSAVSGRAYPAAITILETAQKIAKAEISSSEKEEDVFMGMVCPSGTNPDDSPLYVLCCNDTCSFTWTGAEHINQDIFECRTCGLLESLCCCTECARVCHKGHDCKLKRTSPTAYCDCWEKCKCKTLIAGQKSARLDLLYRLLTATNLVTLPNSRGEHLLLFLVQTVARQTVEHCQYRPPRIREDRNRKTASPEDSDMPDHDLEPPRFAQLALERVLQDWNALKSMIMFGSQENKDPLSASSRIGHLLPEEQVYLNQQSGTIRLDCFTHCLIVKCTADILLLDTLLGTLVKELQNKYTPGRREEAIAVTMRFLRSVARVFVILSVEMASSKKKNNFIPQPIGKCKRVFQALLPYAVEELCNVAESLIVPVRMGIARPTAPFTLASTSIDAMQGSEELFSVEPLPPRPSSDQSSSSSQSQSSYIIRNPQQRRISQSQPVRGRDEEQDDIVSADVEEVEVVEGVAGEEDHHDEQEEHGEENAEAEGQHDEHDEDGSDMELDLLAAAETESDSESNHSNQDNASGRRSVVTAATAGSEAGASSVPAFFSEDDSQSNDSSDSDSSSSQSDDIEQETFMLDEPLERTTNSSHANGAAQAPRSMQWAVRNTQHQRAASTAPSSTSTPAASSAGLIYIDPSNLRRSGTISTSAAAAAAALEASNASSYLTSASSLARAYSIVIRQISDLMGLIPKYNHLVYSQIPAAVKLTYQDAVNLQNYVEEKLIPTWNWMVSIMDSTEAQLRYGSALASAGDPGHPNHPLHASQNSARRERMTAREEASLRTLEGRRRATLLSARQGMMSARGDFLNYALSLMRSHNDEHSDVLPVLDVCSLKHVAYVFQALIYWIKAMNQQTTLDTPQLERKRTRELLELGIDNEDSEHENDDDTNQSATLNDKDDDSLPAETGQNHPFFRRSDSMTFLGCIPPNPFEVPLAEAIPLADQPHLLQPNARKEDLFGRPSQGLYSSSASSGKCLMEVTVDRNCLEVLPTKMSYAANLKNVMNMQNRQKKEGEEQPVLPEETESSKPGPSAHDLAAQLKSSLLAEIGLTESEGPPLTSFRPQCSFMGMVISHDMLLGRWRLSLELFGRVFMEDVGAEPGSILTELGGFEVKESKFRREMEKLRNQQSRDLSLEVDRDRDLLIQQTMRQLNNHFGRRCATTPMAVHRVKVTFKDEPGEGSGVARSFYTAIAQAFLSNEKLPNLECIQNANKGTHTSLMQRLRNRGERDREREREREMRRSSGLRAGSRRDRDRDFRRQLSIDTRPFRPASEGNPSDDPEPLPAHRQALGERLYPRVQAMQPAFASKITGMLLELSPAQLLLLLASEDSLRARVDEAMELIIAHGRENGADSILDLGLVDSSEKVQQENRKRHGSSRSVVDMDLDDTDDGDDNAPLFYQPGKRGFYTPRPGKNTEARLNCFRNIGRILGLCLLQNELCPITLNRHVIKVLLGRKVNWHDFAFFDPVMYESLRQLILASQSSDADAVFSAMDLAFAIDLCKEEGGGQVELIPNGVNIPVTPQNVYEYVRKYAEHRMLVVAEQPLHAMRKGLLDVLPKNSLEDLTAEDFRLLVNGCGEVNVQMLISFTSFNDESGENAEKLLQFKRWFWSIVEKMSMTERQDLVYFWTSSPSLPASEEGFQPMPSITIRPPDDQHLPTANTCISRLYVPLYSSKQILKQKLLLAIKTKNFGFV
inactive: nilotinib 0.006 | [1] 0.027 | dasatinib -0.028 | [2] -0.019 | [3] 0.019 | quisinostat -0.059 | tipifarnib -0.02 | [4] 0.005 | [5] 0.013 | [6] -0.009 | [7] 0.009 | silmitasertib 0.011 | [8] -0.011 | entospletinib -0.006
active: vorinostat -0.234

TTC38 (UniProt Q5R3I4)
inactive: nilotinib 0.02 | [1] 0.016 | dasatinib 0.029 | [2] 0.059 | [3] -0.003 | tipifarnib 0.026 | [4] -0.036 | [5] 0.015 | [6] 0.029 | [7] 0.017 | vorinostat -0.044 | silmitasertib -0.014 | [8] -0.022 | entospletinib 0.029
active: quisinostat 0.293

UFM1 (UniProt P61960)
Sequence of UniProt P61960 (P61960 whole entry, looked up): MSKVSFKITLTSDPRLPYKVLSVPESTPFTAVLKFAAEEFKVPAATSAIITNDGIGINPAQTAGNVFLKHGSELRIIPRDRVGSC
inactive: nilotinib 0.042 | [1] 0 | dasatinib -0.037 | [2] 0.107 | [3] -0.032 | quisinostat 0.321 | tipifarnib 0.088 | [4] -0.116 | [5] -0.063 | [6] 0.043 | [7] -0.247 | vorinostat 0.036 | silmitasertib -0.074 | [8] -0.109 | entospletinib -0.011

TIMM44 (UniProt O43615)
active: vorinostat 0.245
inactive: nilotinib 0.082 | [1] -0.011 | dasatinib -0.087 | [2] 0.023 | [3] -0.028 | quisinostat 0.003 | tipifarnib -0.108 | [4] -0.058 | [5] 0 | [6] -0.031 | [7] 0.045 | silmitasertib 0.015 | [8] 0.029 | entospletinib -0.026

TRIM33 isoform 2 (UniProt Q9UPN9)
inactive: nilotinib 0.004 | [1] -0.012 | dasatinib -0.044 | [2] -0.015 | [3] 0.021 | quisinostat -0.035 | tipifarnib 0.021 | [4] -0.01 | [5] 0.01 | [6] -0.025 | [7] -0.005 | silmitasertib -0.026 | [8] -0.04 | entospletinib -0.024
active: vorinostat -0.393

TMEM14C (UniProt Q9P0S9)
inactive: nilotinib 0.065 | [1] -0.089 | dasatinib 0.031 | [2] 0.13 | [3] 0.029 | quisinostat -0.299 | tipifarnib -0.017 | [4] 0.029 | [5] -0.13 | [6] -0.07 | [7] -0.032 | vorinostat -0.018 | silmitasertib 0.013 | [8] 0.058 | entospletinib 0.091

TPM3 (UniProt P06753)
inactive: nilotinib 0.014 | [1] -0.033 | dasatinib 0.023 | [2] 0.028 | [3] -0.012 | quisinostat 0.046 | tipifarnib 0.033 | [4] -0.042 | [5] -0.02 | [6] 0.034 | [7] 0.004 | vorinostat 0.112 | silmitasertib 0.012 | [8] -0.004 | entospletinib 0.008

TEX30 (UniProt Q5JUR7)
active: vorinostat -0.534
inactive: nilotinib -0.036 | [1] 0.072 | dasatinib -0.109 | [2] 0.003 | [3] -0.004 | quisinostat 0.007 | tipifarnib 0 | [4] 0.046 | [5] -0.017 | [6] -0.052 | [7] 0.035 | silmitasertib 0.041 | [8] -0.006 | entospletinib 0.001

UBA1 (UniProt P22314)
active: vorinostat -0.371
inactive: nilotinib -0.004 | [1] 0.014 | dasatinib -0.026 | [2] 0.002 | [3] 0.028 | quisinostat -0.019 | tipifarnib -0.01 | [4] 0.019 | [5] 0.008 | [6] -0.011 | [7] 0.018 | silmitasertib 0.01 | [8] -0.003 | entospletinib 0.02

TOR3A (UniProt Q9H497)
Sequence of UniProt Q9H497 (Q9H497 whole entry, looked up): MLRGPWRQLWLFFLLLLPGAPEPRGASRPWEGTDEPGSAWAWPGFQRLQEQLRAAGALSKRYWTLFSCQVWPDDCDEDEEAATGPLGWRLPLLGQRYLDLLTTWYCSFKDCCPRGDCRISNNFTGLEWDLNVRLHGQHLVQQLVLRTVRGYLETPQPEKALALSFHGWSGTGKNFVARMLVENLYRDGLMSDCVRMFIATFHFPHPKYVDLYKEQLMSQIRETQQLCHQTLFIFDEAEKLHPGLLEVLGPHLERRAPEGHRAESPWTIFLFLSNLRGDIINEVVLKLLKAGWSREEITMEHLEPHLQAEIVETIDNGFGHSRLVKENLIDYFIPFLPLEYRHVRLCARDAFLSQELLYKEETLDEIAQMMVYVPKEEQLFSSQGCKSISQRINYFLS
inactive: nilotinib 0.042 | [1] -0.037 | dasatinib 0.022 | [2] -0.043 | [3] 0.012 | quisinostat 0.019 | tipifarnib -0.061 | [4] 0.054 | [5] 0.041 | [6] -0.064 | [7] 0.011 | vorinostat 0.048 | silmitasertib -0.002 | [8] -0.016 | entospletinib 0.02

UBE3C (UniProt Q15386)
inactive: nilotinib -0.006 | [1] 0.025 | dasatinib -0.047 | [2] -0.017 | [3] 0.049 | quisinostat 0.013 | tipifarnib 0.01 | [4] 0.061 | [5] 0.027 | [6] -0.053 | [7] -0.009 | silmitasertib -0.001 | [8] 0 | entospletinib 0.05
active: vorinostat -0.479

TTLL12 (UniProt Q14166)
inactive: nilotinib 0.015 | [1] -0.012 | dasatinib -0.028 | [2] -0.027 | [3] -0.006 | quisinostat -0.015 | tipifarnib 0.008 | [4] 0.067 | [5] 0.001 | [6] -0.013 | [7] -0.021 | silmitasertib 0.092 | [8] 0.02 | entospletinib 0.049
active: vorinostat -0.426
